High-throughput results: PubChem, National Center for Advancing Translational Sciences (NCATS)
Sampled rows, rich in hits. Any-hit rate of the full collection: about 12%.
G9a inh: G9a (human) methyltransferase inhibition; 8.8% of 350,000 active; AID 504332; Q96KQ7; G9a H3K9 monomethylation, AlphaScreen, 2 h; Potency, µM (top dose mostly 102 µM), for inactives: at the top dose activity, negative = inhibition, most hits filed as inhibitors; note: % is set by controls: 0 for no effect and ±100 for the full control effect; nearly all actives have a fitted effect of over 75% in size
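G9a (20 nM) was preincubated 15 min with compound, then reacted 2 h at room temperature with 500 nM biotin-H3K9 peptide and 20 µM SAM. Monomethyl-H3K9 detected by AlphaScreen using anti-H3K9me1 antibody.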
BAZ2B block: inhibitors of human BAZ2B bromodomain. Potency, µM (doses to about 114 µM), inactives show top-dose activity change, negative = inhibition, usual class: inhibitors. Q9UIF8. 4.4% of 360,000 active. AlphaScreen BAZ2B-H3K14Ac peptide displacement; note: % is set by controls: 0 for no effect and ±100 for the full control effect; nearly all actives have a fitted effect of over 60% in size
Target sequence (Q9UIF8 whole entry, looked up): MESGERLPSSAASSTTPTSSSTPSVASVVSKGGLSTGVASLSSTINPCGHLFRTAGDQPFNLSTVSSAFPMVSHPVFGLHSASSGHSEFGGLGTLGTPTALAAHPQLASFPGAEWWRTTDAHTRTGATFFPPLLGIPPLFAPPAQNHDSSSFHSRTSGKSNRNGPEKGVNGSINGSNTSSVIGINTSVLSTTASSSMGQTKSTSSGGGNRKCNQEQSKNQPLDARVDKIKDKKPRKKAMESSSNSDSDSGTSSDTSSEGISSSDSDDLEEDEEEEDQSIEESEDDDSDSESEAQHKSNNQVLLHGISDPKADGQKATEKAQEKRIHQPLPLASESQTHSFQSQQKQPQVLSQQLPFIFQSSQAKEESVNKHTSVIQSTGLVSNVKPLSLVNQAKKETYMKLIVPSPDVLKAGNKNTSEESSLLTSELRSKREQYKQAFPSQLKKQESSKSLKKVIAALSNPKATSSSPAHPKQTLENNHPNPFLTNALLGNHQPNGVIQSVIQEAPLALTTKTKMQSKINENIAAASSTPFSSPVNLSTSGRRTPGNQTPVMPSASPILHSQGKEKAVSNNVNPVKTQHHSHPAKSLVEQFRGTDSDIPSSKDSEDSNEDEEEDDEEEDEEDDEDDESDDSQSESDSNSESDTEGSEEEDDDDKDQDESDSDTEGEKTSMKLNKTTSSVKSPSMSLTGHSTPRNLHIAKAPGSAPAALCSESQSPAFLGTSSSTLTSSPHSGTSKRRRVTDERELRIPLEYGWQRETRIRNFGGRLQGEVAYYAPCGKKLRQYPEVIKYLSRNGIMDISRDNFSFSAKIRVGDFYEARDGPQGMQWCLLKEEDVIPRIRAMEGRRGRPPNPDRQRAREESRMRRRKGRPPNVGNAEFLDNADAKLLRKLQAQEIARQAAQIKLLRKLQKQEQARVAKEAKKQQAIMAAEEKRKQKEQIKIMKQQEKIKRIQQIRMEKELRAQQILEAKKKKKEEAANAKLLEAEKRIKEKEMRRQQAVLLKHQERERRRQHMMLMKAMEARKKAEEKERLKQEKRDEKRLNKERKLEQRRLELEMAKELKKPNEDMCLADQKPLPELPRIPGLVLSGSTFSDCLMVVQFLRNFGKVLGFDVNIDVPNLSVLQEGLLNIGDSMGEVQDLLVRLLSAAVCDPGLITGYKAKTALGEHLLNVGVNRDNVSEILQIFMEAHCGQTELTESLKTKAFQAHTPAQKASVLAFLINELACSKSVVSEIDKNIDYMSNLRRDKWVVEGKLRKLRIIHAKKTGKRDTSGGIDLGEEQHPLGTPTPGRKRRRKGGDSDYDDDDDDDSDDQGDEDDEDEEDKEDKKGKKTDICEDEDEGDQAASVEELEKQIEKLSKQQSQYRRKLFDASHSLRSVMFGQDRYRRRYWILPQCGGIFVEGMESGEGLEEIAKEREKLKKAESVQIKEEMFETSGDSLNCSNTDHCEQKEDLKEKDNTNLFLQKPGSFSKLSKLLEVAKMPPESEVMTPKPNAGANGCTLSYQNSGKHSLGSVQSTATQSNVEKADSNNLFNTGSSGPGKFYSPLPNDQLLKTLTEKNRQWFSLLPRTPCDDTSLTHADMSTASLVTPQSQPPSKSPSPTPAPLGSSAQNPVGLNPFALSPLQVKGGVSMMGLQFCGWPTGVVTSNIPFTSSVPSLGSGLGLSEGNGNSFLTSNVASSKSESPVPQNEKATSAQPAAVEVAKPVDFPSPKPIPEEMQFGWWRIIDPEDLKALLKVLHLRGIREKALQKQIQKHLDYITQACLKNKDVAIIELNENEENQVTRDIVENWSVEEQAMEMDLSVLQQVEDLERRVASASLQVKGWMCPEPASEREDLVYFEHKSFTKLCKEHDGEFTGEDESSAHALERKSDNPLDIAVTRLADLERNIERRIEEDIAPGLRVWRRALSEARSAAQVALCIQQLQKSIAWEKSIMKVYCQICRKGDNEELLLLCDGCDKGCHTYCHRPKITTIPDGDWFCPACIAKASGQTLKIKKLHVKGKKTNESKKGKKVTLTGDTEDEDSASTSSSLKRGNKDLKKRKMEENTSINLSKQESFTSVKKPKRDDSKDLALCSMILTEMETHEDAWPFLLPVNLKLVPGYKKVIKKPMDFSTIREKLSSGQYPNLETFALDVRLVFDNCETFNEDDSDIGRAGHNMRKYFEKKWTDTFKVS
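Inhibition is scored as reduced AlphaScreen emission. The BAZ2B/b-H3(5-23)K14Ac complex (50 nM each) in PBS pH 7.4, 0.01% Tween-20 meets compound (up to 110 uM) for 30 min at RT before bead addition.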
PLK1 PBD block: PLK1 (human) polo-box domain binding inhibition. Potency, µM, inactives show max response, negative = inhibition, hits mostly inhibitors. Plk1 PBD binding of FITC phosphopeptide, fluorescence polarization. AID 720504. 2.8% of 360,000 active; note: series mostly up to about 57 µM; % is set by controls: 0 for no effect and ±100 for the full control effect; nearly all actives have a fitted effect of over 65% in size
Sfp PPTase inh: Sfp phosphopantetheinyl transferase inhibition; Q9F4F7; Biochemical Sfp PPTase activity, qHTS; Potency, µM, without a hit: largest response in the series, negative = inhibition, usual class: inhibitors; 3.5% of 310,000 active; AID 1490;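 note: the enzyme is Sfp with the accession as filed and its product quenches rhodamine fluorescence; 0% = enzyme reaction without inhibitor and -100% = no enzyme wells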
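Fluorescence-quenching assay: 15 nM Sfp-PPTase preincubated 15 min at room temperature with compound, then 5 uM rhodamine-CoA and 12.5 uM BHQ-2-labelled YbbR peptide added. Fluorescence (ex 525/em 598 nm) read at start and after 30 min; difference gives rate.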
JMJD2A Tudor inh: inhibitors of human JMJD2A Tudor domain; O75164; AlphaScreen JMJD2A-Tudor / H3K4me3 peptide binding; Potency, µM (highest dose often 114 µM), without a hit: at the highest dose activity change, negative = inhibition, usual class: inhibitors; 4.4% of 390,000 active; AID 504339; note: % is set by controls: 0 for no effect and ±100 for the full control effect; nearly all actives have a fitted effect of over 50% in size
HP1b chromo inh: HP1-beta chromodomain-methylated histone interaction inhibition | 0.56% of 390,000 active | Potency, µM (highest dose often 114 µM), for inactives: top-dose activity change, negative = inhibition, most hits filed as inhibitors | AID 540317 | AlphaScreen HP1-beta / biotin-H3K9me3 peptide binding; note: nearly all actives have a fitted effect of over 70% in size
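Compound inhibition of the preformed complex between 50 nM HP1-beta and 50 nM biotinylated H3K9me3 peptide was read by AlphaScreen. Buffer was PBS pH 7.4 with 0.01% Tween-20. Incubations ran 30 min at room temperature, with 10 ug/mL donor/acceptor beads.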
Numbers without * were called inactive; [ ] = dose if it differs, or a comment. Calls come from the whole dose curve; as a rule, active = well fitted curve in the direction sought with a large enough effect; inconclusive = small, poorly fitted or top-dose-only effect, or another doubt; inactive = no such curve, though single readings can be large; an effect the other way counts as inactive or inconclusive. Potency is the fitted concentration of half-maximal effect.

COc1ccc(N2CCN(C(c3ccccc3OC)c3nnnn3C3CCCC3)CC2)cc1 (stereo not given) was read as G9a inh 16µM*, BAZ2B block 45µM*, PLK1 PBD block -8%, Sfp PPTase inh 4%, JMJD2A Tudor inh 56µM* and HP1b chromo inh inconclusive.
For O=S(=O)(c1cccc(-c2nnco2)c1)N1CCOCC1 the results were G9a inh 15%, BAZ2B block 6%, PLK1 PBD block -4%, Sfp PPTase inh 6%, JMJD2A Tudor inh -2% and HP1b chromo inh 25%.
For CCCC(=O)N1CCCC1(C)C(=O)Nc1ccc2c(c1)CCN2C(C)=O (stereo not given) the results were PLK1 PBD block -12%.
CCN1CCN(CCn2c(=S)[nH]c3ccccc3c2=O)CC1 was read as G9a inh inconclusive, BAZ2B block 3%, PLK1 PBD block -2%, Sfp PPTase inh 1%, JMJD2A Tudor inh -30% and HP1b chromo inh 31%.
For CCOc1ccc(C(=S)N2CCOCC2)cc1OCC the results were G9a inh 32µM*, BAZ2B block 8%, PLK1 PBD block inconclusive, Sfp PPTase inh -20%, JMJD2A Tudor inh -11% and HP1b chromo inh -24%.
`CC1=C(C(=O)Nc2ccccc2)C(c2ccccn2)n2nc(SCc3ccccc3)nc2N1` (stereo not given) gave G9a inh inconclusive, BAZ2B block -6%, JMJD2A Tudor inh -17% and HP1b chromo inh 27%.
For Cc1ccc(OCC(=O)Nc2ccc(S(=O)(=O)Nc3cc(C)nc(C)n3)cc2)c(Br)c1 the results were G9a inh -34%[59 µM], BAZ2B block -19%, JMJD2A Tudor inh -7% and HP1b chromo inh 6%.
`COc1ccc(-c2nc3scc(CCNS(=O)(=O)c4ccc(F)c(C(F)(F)F)c4)n3n2)cc1OC` gave G9a inh 7%[59 µM], BAZ2B block -4%, JMJD2A Tudor inh -11% and HP1b chromo inh 34%.
Screening Nc1nc(-c2ccc(Br)s2)c(Br)s1 returned G9a inh inconclusive, BAZ2B block 40µM*, PLK1 PBD block inconclusive, Sfp PPTase inh 35µM*, JMJD2A Tudor inh inconclusive and HP1b chromo inh -29%.
For CC(C)Cn1c(-c2ccc(S(=O)(=O)N3CCCC3)cc2)csc1=Nc1ccccc1 the results were G9a inh 8.9µM*, BAZ2B block inconclusive, JMJD2A Tudor inh inconclusive and HP1b chromo inh -16%.
For CCCn1c(N2CCN(CC(=O)Nc3ccc4c(c3)OCCO4)CC2)nc2ccccc21 the results were G9a inh 50µM*, BAZ2B block inconclusive, PLK1 PBD block 2%, Sfp PPTase inh -4%, JMJD2A Tudor inh inconclusive and HP1b chromo inh 27%.
`CCOC(=O)NC(NC(=S)Nc1ccccc1OC)C(Cl)(Cl)Cl` (stereo not given) gave G9a inh inconclusive, BAZ2B block -21%, PLK1 PBD block inconclusive, Sfp PPTase inh 4%, JMJD2A Tudor inh -18%[57.1 µM] and HP1b chromo inh -6%.
Screening COc1cc2c(cc1NCc1ccccn1)oc1ccccc12 returned G9a inh inconclusive, BAZ2B block 45µM*, PLK1 PBD block -5%, Sfp PPTase inh -26%, JMJD2A Tudor inh 45µM* and HP1b chromo inh inconclusive.
For COc1ccccc1NC(=O)Nc1nc(CC(=O)Nc2ccc(N(C)C)cc2)cs1 the results were G9a inh 11µM*, BAZ2B block 13µM*, PLK1 PBD block -10%, JMJD2A Tudor inh 25µM* and HP1b chromo inh 40µM*.
Screening CCCSc1nc2c(c(=O)[nH]c(=O)n2C)n1CC(O)COc1ccccc1 (stereo not given) returned G9a inh 50µM*, BAZ2B block 2%, PLK1 PBD block -30%, Sfp PPTase inh -4%, JMJD2A Tudor inh -9% and HP1b chromo inh -3%.
For CCC(C)N(C(=O)CSc1nc(-c2cccs2)nc2ccccc12)C1CCS(=O)(=O)C1 (stereo not given) the results were PLK1 PBD block 2%, JMJD2A Tudor inh -16% and HP1b chromo inh 11%.
`CCc1ccc(/C=C2/SC(=S)N(CCC(=O)Nc3cccc(C(=O)O)c3)C2=O)cc1` gave BAZ2B block 35µM*, PLK1 PBD block inconclusive, Sfp PPTase inh -9%, JMJD2A Tudor inh 50µM* and HP1b chromo inh -4%.
`COc1ccc(NCc2cc3cc4c(cc3n(CC(=O)Nc3ccc(C)cc3)c2=O)OCO4)cc1` gave G9a inh -41%[59 µM], BAZ2B block -19%, JMJD2A Tudor inh -30% and HP1b chromo inh 5%.
`COCCNC(=O)c1cccc(OC2CCN(Cc3ccc(Cl)c(F)c3)CC2)c1` gave G9a inh 2%, BAZ2B block -7%, PLK1 PBD block -7%, Sfp PPTase inh 25%, JMJD2A Tudor inh -8% and HP1b chromo inh 22%.
Screening COc1ccc(N=c2scc(-c3ccc(S(=O)(=O)N4CCOCC4)cc3)n2CCCO)cc1 returned G9a inh 25µM*, BAZ2B block 50µM* and Sfp PPTase inh 6%.
Screening COc1ccc(-c2sc3ccc(OC)cc3c2C#CCCO)cc1 returned G9a inh 35µM*, BAZ2B block 0%, PLK1 PBD block -6%, Sfp PPTase inh -23%, JMJD2A Tudor inh -7% and HP1b chromo inh 46%.
CC(=O)c1c(N2CCN(C(=O)c3ccco3)CC2)nc(=S)n(-c2ccccc2)c1C was read as G9a inh 10%[59 µM], BAZ2B block 9%, PLK1 PBD block -10%, Sfp PPTase inh 17%, JMJD2A Tudor inh -3% and HP1b chromo inh 13%.
`Cc1cc(C)cc(NC(=O)CN(c2cc(C(F)(F)F)ccc2Cl)S(=O)(=O)c2ccccc2)c1` gave G9a inh -3%[59 µM], BAZ2B block -2%, JMJD2A Tudor inh -10% and HP1b chromo inh 13%.
Screening O=C(O)c1cc(-c2ccc(/C=C3\NC(=O)N(c4ccc(Cl)cc4)C3=O)o2)ccc1Cl returned G9a inh 10µM*, BAZ2B block 45µM*, PLK1 PBD block 12µM*, Sfp PPTase inh 50µM*, JMJD2A Tudor inh 32µM* and HP1b chromo inh inconclusive.
For CCOC(=O)c1ccccc1NC(=O)c1ccc2c(SCC(=O)O)c3c(nc2c1)CCCC3 the results were G9a inh inconclusive, BAZ2B block 50µM*, PLK1 PBD block inconclusive, Sfp PPTase inh -29%, JMJD2A Tudor inh -30% and HP1b chromo inh 6%[57 µM].
Screening Cn1c(SCCc2ccc([N+](=O)[O-])cc2)nccc1=O returned PLK1 PBD block 4%, JMJD2A Tudor inh -9% and HP1b chromo inh 11%.
COc1ccc(N2CCN(CC(O)COCc3ccccc3)CC2)cc1 (stereo not given) was read as G9a inh 40µM*, BAZ2B block 56µM*, PLK1 PBD block -3%, Sfp PPTase inh 8%, JMJD2A Tudor inh inconclusive and HP1b chromo inh 1%.
Screening COc1cccc(C2/C(=C(\O)c3c(C)nc4c(C)cccn34)C(=O)C(=O)N2CCCN(C)C)c1 (stereo not given) returned G9a inh 50µM*, BAZ2B block -6% and Sfp PPTase inh -11%.
For Cc1ccc(CSC2=Nc3sccc3C3=NC(=O)CN23)cc1 the results were G9a inh -10%[12.7 µM], BAZ2B block 4%, PLK1 PBD block -6%, Sfp PPTase inh -9%, JMJD2A Tudor inh -27% and HP1b chromo inh 20%.
